According to PubChem BioAssay AID2596 (National Center for Advancing Translational Sciences (NCATS), 2010):
Records with an inconclusive call do not appear. Active and inactive are the calls of the source. Calls come from the whole dose curve; as a rule, active = well fitted inhibition curve with a large enough effect; inconclusive = small, poorly fitted or top-dose-only effect, or effect the other way; inactive = flat fitted curve, though single readings scatter.

biological target: Lysosomal acid glucosylceramidase (Homo sapiens) (UniProt P04062); test: qHTS Assay for Inhibitors and Activators of N370S glucocerebrosidase as a Potential Chaperone Treatment of Gaucher Disease: Purified N370S Glucocerebrosidase Cleavage of Glucosylceramide; settings: purified N370S GCase; series mostly up to 77.6 µM; activity change, negative = inhibition: at the top concentration
Text: NIH Chemical Genomics Center [NCGC]
NIH Molecular Libraries Probe Production Centers Network [MLPCN]
Assay Submitter (PI): Wei Zheng
Glucocerebrosidase (GC) catalyzes the hydrolysis of beta-glucocerebroside to glucose and ceramide in lysosomes. Mutations in the glucocerebrosidase gene result in Gaucher disease, an autosomal recessive lysosomal storage disorder. Many of the mutations encountered in patients with Gaucher disease are missense alterations that may cause misfolding, decreased stability and/or mistrafficking of this lysosomal protein. […] These inhibitors include iminosugar analogs and three non-iminosugar inhibitors identified from a previous HTS of 62,000 compounds with the wild type recombinant enzyme. However, the enhancement of enzyme activity by the chaperone action of an enzyme inhibitor must be balanced against the direct inhibition of the enzyme. An enzyme activator could also function as a chaperone by binding to the enzyme and helping to correct its misfolding and mistrafficking. While activators for GC have not yet been identified, they may have better therapeutic potential than inhibitors. Therefore the discovery and development of chemical activators may provide a new strategy for the chaperone therapy.
We have optimized a new assay using N370S mutant GC derived from the spleen of a Gaucher patient. […] In addition, the MLPCN compound library has expanded, which increases the chance of finding new and better probes.
This assay characterizes compound activity using purified, mutant enzyme cleavage of the native substrate for the enzyme instead of mutant enzyme from tissue homogenate. Compound activity differences may be due to the absence of endogenous cofactors found in tissue homogenate as well as inherent differences in enzyme stability and catalytic activity using the difference substrates.
NCGC Assay Protocol Summary:
This is an enzyme assay using glucosylceramide from soy (Avanti Polar Lipids Catalog #: 131304P) as the substrate and recombinant human glucocerebrosidase as the enzyme preparation. Upon hydrolysis of the substrate, the glucose product can be detected using the Amplex Red Glucose Oxidase Assay Kit (Invitrogen catalog #: A22189). The product of this reaction can be read with a fluorescence plate reader with an excitation at 573 nm and an emission at 610 nm. Data were normalized to the controls for basal activity (without enzyme) and 100% activity (with enzyme). The AC50 values were determined from concentration-response data modeled with the standard Hill equation.
Assay buffer for enzyme reaction: 50 mM citric acid (titrated with potassium phosphate to pH 5.9), 0.01% Tween-20 (pH 5.9 is an optimal condition for this enzyme assay)
Assay buffer for Amplex Red reaction: Tris-HCl, pH 7.5
1536-well assay protocol for the glucocerebrosidase assay:
(1) Add 2 ul/well glucocerebrosidase enzyme solution (5 nM final)
(2) Add 23 nL compounds in DMSO solution. The final titration was 0.7 nM to 77 uM.
(3) Add 1 ul of glucosylceramide solution (50 uM final)
(4) Incubate at 37C for 40 min
(5) Add 2 ul tris-HCl buffer with Amplex Red reagents
(6) Incubate 45 min at room temperature.
(7) Detect the assay plate in a ViewLux plate reader (PerkinElmer) with Ex=573 nm and Em=610nm.
Keywords: Glucocerebrosidase, beta-glucosidase, Gaucher Disease, pharmacological chaperone, chaperone therapy, high throughput screening, glucocerebrosidase inhibitor, MLSMR, MLSCN, NIH Roadmap, qHTS and NCGC

Sequence of Lysosomal acid glucosylceramidase (Homo sapiens) (P04062 whole entry N409S): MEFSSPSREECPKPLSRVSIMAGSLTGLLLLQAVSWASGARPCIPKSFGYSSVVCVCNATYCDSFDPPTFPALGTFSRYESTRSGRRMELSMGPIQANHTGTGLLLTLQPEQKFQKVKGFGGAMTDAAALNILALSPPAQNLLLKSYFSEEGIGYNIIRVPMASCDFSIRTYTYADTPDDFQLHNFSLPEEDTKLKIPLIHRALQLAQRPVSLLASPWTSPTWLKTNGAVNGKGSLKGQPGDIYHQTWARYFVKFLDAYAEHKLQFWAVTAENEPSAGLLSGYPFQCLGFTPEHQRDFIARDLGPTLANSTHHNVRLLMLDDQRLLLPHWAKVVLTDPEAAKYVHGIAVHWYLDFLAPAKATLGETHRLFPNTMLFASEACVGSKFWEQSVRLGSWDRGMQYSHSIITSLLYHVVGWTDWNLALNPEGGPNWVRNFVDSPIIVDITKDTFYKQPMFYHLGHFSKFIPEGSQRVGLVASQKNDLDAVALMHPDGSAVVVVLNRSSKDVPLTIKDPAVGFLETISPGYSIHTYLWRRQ

Row | SMILES | activity change, negative = inhibition | Potency
1 | COc1ccccc1OCC(=O)Nc1oc(-c2ccccc2)c(-c2ccccc2)c1C#N | -5.84% (inactive) | –
2 | c1ccc(CNc2nc(-c3cccs3)nc3ccccc23)cc1 | -24.4% (inactive) | –
3 | COc1ccc(N(CC(=O)NC2CCCCC2)S(=O)(=O)c2c(C)[nH]c(=O)[nH]c2=O)cc1 | -12.7% (inactive) | –
4 | Nc1nc(-c2ccccc2)c(N=Nc2ccc(Cl)cc2)s1 | -9.16% (inactive) | –
5 | S=C(NCCCc1cnc[nH]1)NCCCN(Cc1ccc(Cl)c(Cl)c1)c1ccc(Br)cn1 | – | 44.7 µM (active)
6 | Cc1ccc(NC(=O)COc2ccccc2C(=O)Nc2ccccc2)cc1Cl | 2.52% (inactive) | –
7 | Clc1ccccc1-c1nccc(NCc2ccccc2)n1 | -2.27% (inactive) | –
8 | Cc1ccccc1-c1nccc(NCc2cccs2)n1 | 10.1% (inactive) | –
9 | CSc1ccc(NC(=O)Nc2cc(C)ccn2)cc1 | -12.3% (inactive) | –
10 | COc1ccccc1C(=O)COC(=O)c1ccccc1OCC(=O)Nc1ccc(SC(F)F)cc1 | -9.62% (inactive) | –
11 | CCc1ccc(NC(=O)c2cnn3c(C(F)F)cc(C)nc23)cc1 | -7.13% (inactive) | –
12 | CC(C)(C)c1ccc(S(=O)(=O)N2CCN(c3nc(-c4cccs4)nc4ccccc34)CC2)cc1 | 15.3% (inactive) | –
13 | O=S(=O)(c1ccc(Cl)cc1)N1CCN(c2nc(-c3ccc(F)cc3)nc3cc(Cl)ccc23)CC1 | 16.7% (inactive) | –
14 | O=C(COc1ccccc1C(=O)c1cnn(-c2ccccc2)c1)Nc1ccccc1 | -6.49% (inactive) | –
15 | O=C(c1ccc2c(c1)OCCO2)N1CCN(c2nc(-c3cccs3)nc3ccccc23)CC1 | 9.84% (inactive) | –
16 | O=C(CSc1nccc(-c2cccs2)n1)Nc1cccc(Cl)c1 | 25.1% (inactive) | –
17 | CCOc1ccc(N(CC(=O)Nc2ccc(C)cc2)S(=O)(=O)c2c(C)[nH]c(=O)[nH]c2=O)cc1 | -20.8% (inactive) | –
18 | c1ccc2c(NCC3CCCO3)nc(N3CCOCC3)nc2c1 (stereo not given) | -8.4% (inactive) | –
19 | c1csc(-c2nc(NCC3CCCO3)c3ccccc3n2)c1 (stereo not given) | -6.96% (inactive) | –
20 | CC(C)(C)C(=O)OCCNc1nc(-c2ccccc2)nc2ccccc12 | – | 39.8 µM (active)

Row | SMILES | activity change, negative = inhibition | Potency
21 | COc1cccc(CN(C)c2nc(-c3cccs3)nc3ccccc23)c1 | -8.66% (inactive) | –
22 | Cc1ccc(-c2nc(N3CCN(S(=O)(=O)c4ccc(F)cc4)CC3)c3ccc(Cl)cc3n2)cc1 | -6.45% (inactive) | –
23 | CCC(C)c1ccc(NC(=O)c2cnn3c(C(F)F)cc(C)nc23)cc1 (stereo not given) | -16.7% (inactive) | –
24 | O=C(Nc1cnn(Cc2ccc(F)cc2)c1)c1cnn2c(C(F)F)cc(-c3ccccc3)nc12 | -6.37% (inactive) | –
25 | Cc1ccccc1S(=O)(=O)N1CCN(c2nc(-c3cccs3)nc3ccccc23)CC1 | 20% (inactive) | –
26 | OCCNc1nc(-c2cccs2)nc2ccccc12 | -15.8% (inactive) | –
27 | Cc1ccc(S(=O)(=O)N2CCN(c3nc(-c4cccs4)nc4ccccc34)CC2)cc1 | – | inactive
28 | O=S(=O)(c1ccc2c(c1)OCCO2)N1CCN(c2nc(-c3ccccc3)nc3ccccc23)CC1 | 7.83% (inactive) | –
29 | CCC(=O)OCCNc1nc(-c2ccccc2)nc2ccccc12 | 6.09% (inactive) | –
30 | Cc1cc(C)cc(N(CC(=O)NC2CCC(C)CC2)S(=O)(=O)c2c(C)[nH]c(=O)[nH]c2=O)c1 (stereo not given) | – | 35.5 µM (active)
31 | Cc1cccc(/C=N/NC(=O)NC23CC4CC(CC(C4)C2)C3)n1 | -1.18% (inactive) | –
32 | O=S(=O)(c1ccccc1)N1CCN(c2nc(-c3ccc(F)cc3)nc3cc(Cl)ccc23)CC1 | 12.6% (inactive) | –
33 | O=S(=O)(c1ccccc1Cl)N1CCN(c2nc(-c3cccs3)nc3ccccc23)CC1 | 1.96% (inactive) | –
34 | CC(=O)Nc1ccc(NC(=O)COc2ccccc2C(=O)Nc2cccc(Cl)c2Cl)cc1 | -13.6% (inactive) | –
35 | COc1ccc(-c2nc(N3CCN(S(=O)(=O)c4ccc(C)cc4)CC3)c3ccccc3n2)cc1 | 22.7% (inactive) | –
36 | O=S(=O)(c1cccc2ccccc12)N1CCN(c2nc(-c3cccs3)nc3ccccc23)CC1 | -9.47% (inactive) | –
37 | O=S(=O)(c1ccc(Cl)cc1)N1CCN(c2nc(-c3cccc(Br)c3)nc3ccccc23)CC1 | 6.57% (inactive) | –
38 | O=S(=O)(c1ccc(Cl)cc1)N1CCN(c2nc(Nc3cc(Cl)ccc3O)nc3ccccc23)CC1 | – | 14.1 µM (active)
39 | COc1cc(OC)c2c(N)c(C#N)c(C(F)(F)C(F)(F)F)nc2c1 | 8.65% (inactive) | –
40 | O=S(=O)(c1ccc2c(c1)OCCO2)N1CCN(c2nc(-c3cccs3)nc3ccccc23)CC1 | -13.9% (inactive) | –
